The record followed here is PubChem BioAssay (EPA / NIEHS).

For assay [1], the target named is rat Constitutive Nitric Oxide Synthase (CNOS), Nos1 (gene 24598) (UniProt P29476). Kind of assay: NVS_ENZ_rCNOS: NovaScreen (NVS) Enzymatic Assay for rat Constitutive Nitric Oxide Synthase (CNOS) (AID 2283236). The method, boiled down:
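Enzyme activity in rat brain membrane preparation, read 1 h after dosing by filter-based radiometric scintillation counting. Primary screen in duplicate at 25 uM; actives (e.g., ≥30% inhibition) then run in concentration-response up to 50 uM.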

For assay [2], the target named is rat Monoamine Oxidase, MAO-B, Peripheral (MAOBP), Maob (gene 25750) (UniProt P19643). Kind of assay: NVS_ENZ_rMAOBP: NovaScreen (NVS) Enzymatic Assay for rat Monoamine Oxidase, MAO-B, Peripheral (MAOBP) (AID 2283242).
Assay [3] deals with guinea pig Muscarinic, Peripheral (Mperiperal) Receptor, Non-selective Binding, gene 100379235. Kind of assay: NVS_GPCR_gMPeripheral_NonSelective: NovaScreen (NVS) G Protein-Coupled Receptor Assay for guinea pig Muscarinic, Peripheral (Mperiperal) Receptor, Non-selective Binding (AID 2283250). Put shortly: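 Guinea pig bladder membranes, radioligand binding read 1 h after dosing by filter scintillation counting; loss of signal vs DMSO. Primary duplicate screen at 25 uM, then concentration-response up to 50 uM.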

For assay [4], the target named is human Serotonin, 5-Hydroxytryptamine Receptor 5A (5HT5A), HTR5A (gene 3361) (UniProt P47898). Kind of assay: NVS_GPCR_h5HT5A: NovaScreen (NVS) G Protein-Coupled Receptor Assay for human Serotonin, 5-Hydroxytryptamine Receptor 5A (5HT5A) (AID 2283251). The method, boiled down:
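Cell-free radioligand displacement binding on HEK293-derived membrane protein, 1 h incubation, filter-based scintillation counting. Primary screen in duplicate at 25 uM, actives followed in concentration series; loss of signal fitted versus DMSO.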

For assay [5], the target named is human Serotonin, 5-Hydroxytryptamine Receptor 6 (5HT6), HTR6 (gene 3362) (UniProt P50406). Kind of assay: NVS_GPCR_h5HT6: NovaScreen (NVS) G Protein-Coupled Receptor Assay for human Serotonin, 5-Hydroxytryptamine Receptor 6 (5HT6) (AID 2283253). The method, boiled down:
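Radioligand binding to 5HT6 in HEK293-derived membranes, cell-free, 1 h after dosing; bound ligand measured by filter-based scintillation counting. Primary screen in duplicate at 25 uM; actives retested in concentration series.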

Assay [6] deals with sheep Cyclooxygenase-1 (Cox1), PTGS1 (gene 443551) (UniProt P05979). Kind of assay: NVS_ENZ_oCOX1: NovaScreen (NVS) Enzymatic Assay for sheep Cyclooxygenase-1 (Cox1) (AID 2283239).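 Also: actives reduce cyclooxygenase activity so potencies are for inhibitors.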 Put shortly:
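Absorbance read-out of cyclooxygenase activity in a cell-free preparation from sheep seminal vesicles, taken 0.66 hour after dosing. Initial testing was in duplicate at 25 uM, and confirmatory testing was run in concentration series.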

Assay [7] deals with guinea pig Leukotriene B4 Receptor (LTB4), gene 100379538. Kind of assay: NVS_GPCR_gLTB4: NovaScreen (NVS) G Protein-Coupled Receptor Assay for guinea pig Leukotriene B4 Receptor (LTB4) (AID 2283247). The method, boiled down:
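Radioligand displacement on guinea pig spleen membranes, filter-based scintillation counting 2 h after dosing. Primary duplicate single point at 25 uM; hits over threshold (e.g. 30% inhibition) run in concentration-response up to 50 uM, DMSO baseline.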

Assay [8] has as its target guinea pig Leukotriene D4 Receptor (LTD4), CYSLTR1 (gene 100135514) (UniProt Q2NNR5). Kind of assay: NVS_GPCR_gLTD4: NovaScreen (NVS) G Protein-Coupled Receptor Assay for guinea pig Leukotriene D4 Receptor (LTD4) (AID 2283248). Put shortly: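 Radioligand displacement on guinea pig lung membranes, 1 h incubation, filtration and scintillation counting; DMSO as negative control. Duplicate 25 uM primary screen, then singleton concentration-response up to 50 uM.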

Assay [9] deals with human Serotonin, 5-Hydroxytryptamine Receptor 7 (5HT7), HTR7 (gene 3363) (UniProt P34969). Kind of assay: NVS_GPCR_h5HT7: NovaScreen (NVS) G Protein-Coupled Receptor Assay for human Serotonin, 5-Hydroxytryptamine Receptor 7 (5HT7) (AID 2283255).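 Also: hits reduce specific radioligand binding relative to DMSO.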 The method, boiled down:
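Radioligand displacement on membranes from CHO cells expressing human 5HT7, 1 h incubation, filter-based scintillation counting. Primary screen used a single 25 uM concentration in duplicate; actives were followed up in concentration series.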

Assay [10] concerns the target human Adenosine A2a Receptor (AdoRA2a), ADORA2A (gene 135) (UniProt P29274). Kind of assay: NVS_GPCR_hAdoRA2a: NovaScreen (NVS) G Protein-Coupled Receptor Assay for human Adenosine A2a Receptor (AdoRA2a) (AID 2283256). The method, boiled down: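 Cell-free radioligand binding on membranes from HEK293 expressing the receptor; competitive displacement read 1.5 h after dosing by filter-based scintillation counting. Primary screen in duplicate at 25 uM; actives followed in concentration series, with DMSO as baseline.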

For assay [11], the target named is rat Monoamine Oxidase, MAO-B, Central (MAOBC), Maob (gene 25750) (UniProt P19643). Kind of assay: NVS_ENZ_rMAOBC: NovaScreen (NVS) Enzymatic Assay for rat Monoamine Oxidase, MAO-B, Central (MAOBC) (AID 2283238). Put shortly: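 Compounds were first tested in duplicate at 25 uM against MAO-B from rat brain tissue; those passing the inhibition threshold were retested in concentration series up to 50 uM. Radiodetection by scintillation counting at 1.17 h, analysed against DMSO baseline.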

The test system of assay [12] is rat Monoamine Oxidase, MAO-A, Central (MAOAC), gene 29253. Kind of assay: NVS_ENZ_rMAOAC: NovaScreen (NVS) Enzymatic Assay for rat Monoamine Oxidase, MAO-A, Central (MAOAC) (AID 2283243).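 Also: potency refers to inhibition seen as signal drop below DMSO baseline.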 Put shortly: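 Rat brain tissue extract served as the cell-free enzyme source; activity was measured by radiometric scintillation counting 1.5 hours after compound addition. Loss of signal relative to DMSO baseline indicated inhibition; primary screen at 25 uM in duplicate.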

In assay [13] the target is bovine Dopamine Receptor (DR), Non-selective Binding, DRD1 (gene 281125) (UniProt Q95136). Kind of assay: NVS_GPCR_bDR_NonSelective: NovaScreen (NVS) G Protein-Coupled Receptor Assay for bovine Dopamine Receptor (DR), Non-selective Binding (AID 2283241). Put shortly: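 Bovine striatal membranes; radioligand displacement read by filtration and scintillation counting 1 h after dosing, loss of signal vs DMSO. Screened in duplicate at 25 uM, then concentration-response for hits.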

Assay [14] deals with rat Catechol-O-Methyl Transferase (COMT), Comt (gene 24267) (UniProt P22734). Kind of assay: NVS_ENZ_rCOMT: NovaScreen (NVS) Enzymatic Assay for rat Catechol-O-Methyl Transferase (COMT) (AID 2283235). Put shortly:
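Cell-free enzyme activity with protein extracted from rat dorsal striatum, measured by HPLC with absorbance detection. Compounds screened at 25 uM in duplicate; actives then run in concentration-response up to 50 uM, loss of signal versus DMSO.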

The target in assay [15] is guinea pig Opioid, Kappa 1 Receptor (OpiateK), OPRK1 (gene 100135587) (UniProt P41144). Kind of assay: NVS_GPCR_gOpiateK: NovaScreen (NVS) G Protein-Coupled Receptor Assay for guinea pig Opioid, Kappa 1 Receptor (OpiateK) (AID 2283252).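 Also: active means reduced radioligand binding relative to DMSO.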 The method, boiled down: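 Signal is scintillation counts of filter-trapped radioligand bound to guinea pig cerebellar membrane receptor, measured 2 hours post-dosing. Activity is loss of binding versus DMSO, first at 25 uM in duplicate, then as concentration series for actives.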

“And” between values parts separate entries of the source, which are not always exact repeats. Equal values may be shown once. Inconclusive results are not listed. Some structures have more than one record in an assay (separate samples or runs), and their calls can disagree. The source made the active and inactive calls. The calls were made as follows: active = hit-call score of the fitted dose curve at least 0.9, where 1 is the maximum; inconclusive = response in the unintended direction; inactive = score below 0.9.

The term AC50 denotes the midpoint of the concentration-response curve, whichever way the signal moves.

guinea pig Leukotriene D4 Receptor (LTD4), CYSLTR1 (gene 100135514), sequence (Q2NNR5 whole entry, looked up): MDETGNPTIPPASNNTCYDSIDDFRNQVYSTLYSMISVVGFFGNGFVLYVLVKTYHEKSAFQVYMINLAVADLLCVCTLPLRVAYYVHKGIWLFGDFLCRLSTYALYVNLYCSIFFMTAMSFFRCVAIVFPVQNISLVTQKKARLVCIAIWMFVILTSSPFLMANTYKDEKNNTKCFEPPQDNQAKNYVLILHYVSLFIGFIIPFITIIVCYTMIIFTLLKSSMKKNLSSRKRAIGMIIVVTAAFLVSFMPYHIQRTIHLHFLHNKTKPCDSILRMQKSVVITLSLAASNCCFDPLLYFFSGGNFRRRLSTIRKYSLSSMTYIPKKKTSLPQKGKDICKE
human Serotonin, 5-Hydroxytryptamine Receptor 6 (5HT6), HTR6 (gene 3362), sequence (P50406 whole entry, looked up): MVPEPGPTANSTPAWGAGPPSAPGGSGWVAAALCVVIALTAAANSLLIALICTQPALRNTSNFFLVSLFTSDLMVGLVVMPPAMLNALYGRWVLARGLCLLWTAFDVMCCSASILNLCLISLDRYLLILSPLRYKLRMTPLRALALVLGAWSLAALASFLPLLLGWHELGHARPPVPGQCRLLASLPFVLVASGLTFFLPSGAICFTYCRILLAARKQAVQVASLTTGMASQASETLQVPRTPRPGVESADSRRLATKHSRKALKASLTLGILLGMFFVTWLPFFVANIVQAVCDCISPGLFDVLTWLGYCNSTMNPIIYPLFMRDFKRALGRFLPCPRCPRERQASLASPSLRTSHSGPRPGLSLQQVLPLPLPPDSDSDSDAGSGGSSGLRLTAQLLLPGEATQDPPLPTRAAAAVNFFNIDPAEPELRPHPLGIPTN
rat Constitutive Nitric Oxide Synthase (CNOS), Nos1 (gene 24598), sequence (P29476 whole entry, looked up): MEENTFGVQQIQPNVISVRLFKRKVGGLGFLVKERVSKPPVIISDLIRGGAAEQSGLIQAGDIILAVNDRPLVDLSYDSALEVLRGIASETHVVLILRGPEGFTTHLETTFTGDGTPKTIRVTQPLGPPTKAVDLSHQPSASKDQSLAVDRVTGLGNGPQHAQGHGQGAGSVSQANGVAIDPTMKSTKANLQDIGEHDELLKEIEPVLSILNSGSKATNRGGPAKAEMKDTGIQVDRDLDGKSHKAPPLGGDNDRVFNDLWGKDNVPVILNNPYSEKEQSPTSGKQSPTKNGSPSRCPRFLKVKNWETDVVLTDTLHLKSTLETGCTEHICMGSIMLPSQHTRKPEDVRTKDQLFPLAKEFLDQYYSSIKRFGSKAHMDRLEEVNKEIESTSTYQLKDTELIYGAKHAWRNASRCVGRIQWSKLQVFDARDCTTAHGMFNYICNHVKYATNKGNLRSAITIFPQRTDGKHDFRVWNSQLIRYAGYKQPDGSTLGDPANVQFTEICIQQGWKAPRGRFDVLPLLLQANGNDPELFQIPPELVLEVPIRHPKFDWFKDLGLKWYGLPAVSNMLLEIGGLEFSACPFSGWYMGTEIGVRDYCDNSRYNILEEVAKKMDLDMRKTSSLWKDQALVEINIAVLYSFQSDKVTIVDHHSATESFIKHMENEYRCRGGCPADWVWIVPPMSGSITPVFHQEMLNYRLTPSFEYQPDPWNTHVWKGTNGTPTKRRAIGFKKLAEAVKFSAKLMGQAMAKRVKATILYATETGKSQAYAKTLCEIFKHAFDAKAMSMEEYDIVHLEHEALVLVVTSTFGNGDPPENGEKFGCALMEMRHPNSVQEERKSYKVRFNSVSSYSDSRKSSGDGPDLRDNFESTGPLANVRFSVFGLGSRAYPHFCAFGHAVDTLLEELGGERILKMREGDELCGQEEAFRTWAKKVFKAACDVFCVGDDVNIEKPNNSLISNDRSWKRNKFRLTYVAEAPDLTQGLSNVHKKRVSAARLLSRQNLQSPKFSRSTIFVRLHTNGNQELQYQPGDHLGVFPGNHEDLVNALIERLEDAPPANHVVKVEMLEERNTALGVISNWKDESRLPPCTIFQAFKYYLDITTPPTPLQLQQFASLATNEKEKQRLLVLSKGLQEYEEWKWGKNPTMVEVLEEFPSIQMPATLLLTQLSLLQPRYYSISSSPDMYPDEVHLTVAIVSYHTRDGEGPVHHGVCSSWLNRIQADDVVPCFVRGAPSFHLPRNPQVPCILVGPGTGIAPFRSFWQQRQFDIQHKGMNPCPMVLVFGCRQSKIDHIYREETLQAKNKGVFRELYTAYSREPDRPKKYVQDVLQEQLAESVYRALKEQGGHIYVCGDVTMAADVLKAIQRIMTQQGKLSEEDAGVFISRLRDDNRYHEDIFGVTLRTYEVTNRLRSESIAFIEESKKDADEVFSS
sheep Cyclooxygenase-1 (Cox1), PTGS1 (gene 443551), sequence (P05979 whole entry, looked up): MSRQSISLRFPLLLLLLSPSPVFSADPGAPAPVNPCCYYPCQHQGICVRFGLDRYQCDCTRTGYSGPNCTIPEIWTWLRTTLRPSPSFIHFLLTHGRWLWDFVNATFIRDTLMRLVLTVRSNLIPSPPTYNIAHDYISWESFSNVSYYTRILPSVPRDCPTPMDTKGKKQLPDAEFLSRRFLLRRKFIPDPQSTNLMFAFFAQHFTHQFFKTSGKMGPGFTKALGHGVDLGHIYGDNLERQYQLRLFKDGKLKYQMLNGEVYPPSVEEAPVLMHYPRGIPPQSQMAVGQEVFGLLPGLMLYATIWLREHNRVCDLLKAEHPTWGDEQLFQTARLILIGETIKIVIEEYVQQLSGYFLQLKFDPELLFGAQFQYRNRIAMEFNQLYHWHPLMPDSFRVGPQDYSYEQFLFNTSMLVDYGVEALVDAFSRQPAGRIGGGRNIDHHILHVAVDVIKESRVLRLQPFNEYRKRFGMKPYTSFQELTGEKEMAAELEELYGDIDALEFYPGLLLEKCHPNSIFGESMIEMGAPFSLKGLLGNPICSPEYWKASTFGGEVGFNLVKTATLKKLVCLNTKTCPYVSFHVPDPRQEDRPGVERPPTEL
rat Monoamine Oxidase, MAO-B, Central (MAOBC), Maob (gene 25750), sequence (P19643 whole entry, looked up): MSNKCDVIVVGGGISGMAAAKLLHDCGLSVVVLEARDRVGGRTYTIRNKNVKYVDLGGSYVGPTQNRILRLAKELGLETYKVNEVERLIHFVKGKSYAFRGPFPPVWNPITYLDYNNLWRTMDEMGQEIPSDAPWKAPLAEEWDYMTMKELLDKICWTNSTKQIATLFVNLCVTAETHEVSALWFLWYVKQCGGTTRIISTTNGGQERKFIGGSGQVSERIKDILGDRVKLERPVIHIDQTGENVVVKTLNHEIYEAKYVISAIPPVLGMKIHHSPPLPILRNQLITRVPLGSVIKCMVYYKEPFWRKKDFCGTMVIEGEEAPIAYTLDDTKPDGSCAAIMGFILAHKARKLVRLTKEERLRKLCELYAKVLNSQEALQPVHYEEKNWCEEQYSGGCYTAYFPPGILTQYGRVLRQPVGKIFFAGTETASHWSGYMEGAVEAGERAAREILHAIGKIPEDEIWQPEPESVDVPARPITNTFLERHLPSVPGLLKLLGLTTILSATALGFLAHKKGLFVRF
human Adenosine A2a Receptor (AdoRA2a), ADORA2A (gene 135), sequence (P29274 whole entry, looked up): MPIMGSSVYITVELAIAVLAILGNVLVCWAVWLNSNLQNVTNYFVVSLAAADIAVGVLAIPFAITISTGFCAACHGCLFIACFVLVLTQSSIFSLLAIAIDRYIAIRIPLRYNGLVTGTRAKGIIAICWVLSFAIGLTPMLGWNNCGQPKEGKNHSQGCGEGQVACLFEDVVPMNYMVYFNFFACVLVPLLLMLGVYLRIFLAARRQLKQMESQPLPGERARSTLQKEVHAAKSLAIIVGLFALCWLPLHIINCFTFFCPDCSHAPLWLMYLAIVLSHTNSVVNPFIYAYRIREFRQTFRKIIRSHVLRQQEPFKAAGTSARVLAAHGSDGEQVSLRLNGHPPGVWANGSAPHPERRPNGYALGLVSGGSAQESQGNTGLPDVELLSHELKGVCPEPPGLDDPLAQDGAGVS
human Serotonin, 5-Hydroxytryptamine Receptor 7 (5HT7), HTR7 (gene 3363), sequence (P34969 whole entry, looked up): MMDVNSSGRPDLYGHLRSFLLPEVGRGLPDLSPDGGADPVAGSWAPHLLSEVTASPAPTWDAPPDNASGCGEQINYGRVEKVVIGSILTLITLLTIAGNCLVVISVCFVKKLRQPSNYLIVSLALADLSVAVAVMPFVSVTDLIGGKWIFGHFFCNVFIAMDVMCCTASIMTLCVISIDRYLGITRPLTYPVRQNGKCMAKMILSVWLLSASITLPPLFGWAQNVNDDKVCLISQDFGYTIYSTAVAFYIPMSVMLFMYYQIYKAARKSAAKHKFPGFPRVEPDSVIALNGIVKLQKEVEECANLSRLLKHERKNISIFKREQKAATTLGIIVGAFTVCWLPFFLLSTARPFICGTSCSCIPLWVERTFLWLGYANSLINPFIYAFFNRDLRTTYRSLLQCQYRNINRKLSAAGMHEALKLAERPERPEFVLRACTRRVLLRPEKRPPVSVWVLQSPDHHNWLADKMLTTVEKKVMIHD
human Serotonin, 5-Hydroxytryptamine Receptor 5A (5HT5A), HTR5A (gene 3361), sequence (P47898 whole entry, looked up): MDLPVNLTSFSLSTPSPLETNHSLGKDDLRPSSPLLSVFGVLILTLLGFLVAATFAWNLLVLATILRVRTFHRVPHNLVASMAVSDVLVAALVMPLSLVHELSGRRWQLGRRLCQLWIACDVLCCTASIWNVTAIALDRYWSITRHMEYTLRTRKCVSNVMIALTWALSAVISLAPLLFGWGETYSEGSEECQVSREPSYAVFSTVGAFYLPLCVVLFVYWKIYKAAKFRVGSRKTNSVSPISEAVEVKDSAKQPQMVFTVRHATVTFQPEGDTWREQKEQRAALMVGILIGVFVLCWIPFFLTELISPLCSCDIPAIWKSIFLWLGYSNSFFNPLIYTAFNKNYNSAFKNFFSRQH
rat Catechol-O-Methyl Transferase (COMT), Comt (gene 24267), sequence (P22734 whole entry, looked up): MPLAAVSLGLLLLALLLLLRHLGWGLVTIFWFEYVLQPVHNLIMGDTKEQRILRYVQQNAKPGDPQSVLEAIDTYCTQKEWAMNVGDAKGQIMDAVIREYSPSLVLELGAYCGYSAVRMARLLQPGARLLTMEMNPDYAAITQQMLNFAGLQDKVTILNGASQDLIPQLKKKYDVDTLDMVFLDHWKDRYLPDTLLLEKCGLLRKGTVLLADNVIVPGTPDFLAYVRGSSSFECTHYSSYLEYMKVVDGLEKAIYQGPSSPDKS

Take `O=C1c2ccccc2C(=O)N1SC(Cl)(Cl)Cl`: the AC50 in [1] is 2.25 µM (active); in assay [5], 16.3 µM (active). Also, the compound was classed as inactive in assay [2], in assay [3] and in [4].
As to `O=S(=O)(O)C(F)(F)C(F)(F)C(F)(F)C(F)(F)C(F)(F)C(F)(F)C(F)(F)C(F)(F)F`, the compound was classed as inactive in [6], in [7], in assay [8] and in assay [4]. The AC50 was 13.1 µM (active) [middle of 4 runs] in assay [7]; 24 µM (active) [middle of 4 runs] in assay [8]; 35.1 µM (active) and 11.6 µM (active) and 33.8 µM (active) in [4]; 32.7 µM (active) and 42.8 µM (active) in assay [5]; 6.51 µM (active) and 25 µM (active) and 24 µM (active) in assay [9]; 6.28 µM (active) [middle of 5 runs] in assay [10].
With `Cc1[nH]c(=O)n(C(C)(C)C)c(=O)c1Cl`, the compound was called inactive in [1].
Turning to `O=C(O)C(F)(F)C(F)(F)C(F)(F)C(F)(F)C(F)(F)C(F)(F)C(F)(F)F`, the call in [6], in assay [8], in [3] and in assay [4] was inactive. The AC50 in [7] was 18.5 µM (active); in [10] it was 11 µM (active).
In the case of `CCC(C)(C)C(=O)OC1=C(c2ccc(Cl)cc2Cl)C(=O)OC12CCCCC2`, in [4], the compound was called inactive.
With `CC(C)(C)C(O)/C(=C\c1ccc(Cl)cc1Cl)n1cncn1` (configuration not stated), the compound was classed as inactive in assay [4] and in assay [5].
For `C#CCN1C(=O)COc2cc(F)c(N3C(=O)C4=C(CCCC4)C3=O)cc21`, the AC50 in assay [11] is 25 µM (active); in [6], 1.11 µM (active); in [12] it was 6.93 µM (active).
In the case of `CC1(c2ccc(Oc3ccccc3)cc2)OC(=O)N(Nc2ccccc2)C1=O` (configuration not stated), in assay [6], the result was inactive.
`Cc1cc(C)nc(NC(=O)NS(=O)(=O)c2ccccc2C(=O)OC2COC2)n1`: in assay [1], the AC50 was 2.58 µM (active).
For the compound `COC(=O)c1ccccc1S(=O)(=O)NC(=O)N(C)c1nc(C)nc(OC)n1`, the call in [11] was inactive.
For the compound `CC(C)(C)C(O)C(Oc1ccc(Cl)cc1)n1cncn1` (configuration not stated), the compound was called inactive in assay [6].
Take `O=C(Nc1ccccc1)Nc1cnns1`: the outcome in assay [13], in assay [9] and in assay [10] was inactive. Besides, the concentration at half-maximal activity (AC50) was 5.16 µM (active) in assay [12], 25 µM (active) in assay [7] and 3.88 µM (active) in assay [4].
Regarding `CCN(CC)C(=O)SCc1ccc(Cl)cc1`, the result in assay [1] and in [4] was inactive.
On to `CC(C)OC(=O)Nc1cccc(Cl)c1`, for which the call in assay [14] and in assay [11] was inactive.
Regarding `CCCN(CCOc1c(Cl)cc(Cl)cc1Cl)C(=O)n1ccnc1`, the call in [1], in [4] and in [15] was inactive. Further, the AC50 in assay [12] is 8.15 µM (active); in assay [9], 13.3 µM (active).
